Reference: ChEMBL document CHEMBL3988442, “University of Dundee, Small-Polar-MMV Screening Library” (2021)
Out of some 48,000 compounds screened, about 13,000 (27%) showed an effect of 50% or more. Some of the results follow.

The compounds below were run on Wolbachia pipientis (assay: Anti-Wolbachia Cell-Based Screen). Conditions: 5 µM.
Format: functional
Set-up: scale not given: in the data most compounds retested in dose-response had high values

SMILES | Percent Effect [%]
CSCC[C@H](N)C(=O)N1CC(Oc2ccccc2C)C1 | -5.947
CC(C)CC(=O)N1CC[C@@H]2CN(Cc3cccnc3)S(=O)(=O)[C@@H]2CC1 | 111.2
NC(=O)C(NC1CCN(CC2CCCCC2)CC1)c1ccc(F)cc1 (centres undefined) | 3.018
CC(=O)N(C)c1nc(CN2CCCC2Cn2nc(C)cc2C)cs1 (centres undefined) | 89.05
Cc1cc(C)nc(N2CCN(Cc3cc4n(n3)CCNC4)CC2)n1 | 3.043
Cn1c(Cn2ccnc2)nnc1C1CCCN(CC(C)(C)C)C1 (centres undefined) | -0.4988
COc1cc(C)nc(N2CCN(C(=O)CN(C)C3CC3)CC2)n1 | -6.068
O=C(C1CCOC1)N1C[C@H]2CN(c3ccccc3)C(=O)[C@H]2C1 (some centres undefined) | 2.352
CN(Cc1ccc(Cl)c(F)c1)C(=O)c1ccncc1F | 5.158
Br.Cn1cc(CN2CCC(c3cc(COc4cccc(Cl)c4)[nH]n3)C2)cn1 (centres undefined) | 108.1
COc1ccc2c(c1)CCCN(CC(=O)NCC1CCCO1)C2 (centres undefined) | 92.35
CCOc1ccc(NC(=O)N(CCC#N)Cc2ccccn2)cc1F | -26.47
Cc1nc(C2CCCN2CCOCC2CC2)no1 (centres undefined) | 95.01
COc1ccc(-c2cnc(CN3CCn4c(C)nnc4C3)o2)cc1 | -11.18
CN(Cc1cccs1)C(=O)CS(=O)(=O)Cc1ccc(Cl)c(Cl)c1 | 0.1099
CN1CCC(N2CCOC[C@H]2c2nc(C(C)(C)C)c[nH]2)CC1 | -19.67
COc1cc(OC)cc(N2CCC(NC(=O)c3cccn3C)CC2)c1 | -13.09
O=C(O)C(F)(F)F.O=C(O)[C@]12CCCN(Cc3cccs3)C[C@H]1CN(c1ncccn1)C2 | 1.756
CC(C)(C)C(=O)Cn1nc(C2CC2)cc(C(F)(F)F)c1=O | 3.486
Cc1cnc(-c2nc(C3CCN(Cc4ccccc4Cl)CC3)no2)cn1 | 142.3
Cc1nc2c(NC(CC(C)(C)C)c3cccnc3)ncnc2o1 (centres undefined) | -3.479
CN1[C@H](Cn2cccn2)C[C@@H]2CN(Cc3cccs3)CC[C@@H]21.O=C(O)C(F)(F)F.O=C(O)C(F)(F)F.O=C(O)C(F)(F)F | 118
O=S(=O)(CCNCc1ccc2c(c1)CCO2)N1CCOCC1 | 0.3646

SMILES | Percent Effect [%]
CC(C)c1cccc(NC(=O)N2CC(N(C)C)C2)c1 | -4.396
Cc1noc(C)c1C(C)C(=O)N1CCCN(C)c2ccc(Cl)cc21 (centres undefined) | 111.8
Cc1nc2c(c(Nc3ccccn3)n1)CN(S(C)(=O)=O)CC2 | 109
Cc1cc(C)n(CC2CCCCN2CC(=O)Nc2nccs2)n1 (centres undefined) | -11.15
CN(CC(=O)N(C)C1CCCCC1)Cc1nc2ccccc2c(=O)[nH]1 | -1.325
COc1ccc(CNC2CCN(c3ccccc3)C2)cc1O (centres undefined) | 14.8
Cc1nc(CN2CCOC3(CCCN(c4nccs4)C3)C2)cs1 (centres undefined) | -8.721
N#CCCn1cnc2c(F)cc(Br)cc2c1=O | 102.6
c1csc(-c2noc(CN3CCc4c(ncn4C4CC4)C3)n2)c1 | -1.185
CC(CN(C)C(=O)c1cn(C)nc1-c1ccc(F)cc1F)C(=O)O (centres undefined) | -1.433
CN1CCC(O)(CCNC(=O)[C@@]23CNC[C@@H]2CN(C2CCCC2)C3)CC1 | -8.037
CCCS(=O)(=O)N1CC(=O)N(Cc2ccccc2OC)CC(O)C1 (centres undefined) | 89.31
COc1ncc(CN(CCN(C)C)Cc2ccc(C)s2)cn1 | 7.179
O=C(CSC1=NS(=O)(=O)c2cc(F)ccc2N1)Nc1ccc(Cl)cc1 | 115.7
Cn1cc(CN2CCC3(CC2)CC(=O)Nc2ccccc23)cn1 | -46.12
CN(C)c1ccc(C(=O)NCCCc2ccccn2)cn1 | 11.7
Cc1noc(C)c1S(=O)(=O)N1C[C@@H](C(=O)O)[C@H](c2ccccn2)C1 | -14.24
CN1CCN(C(=O)CC2CCN(CCc3ccccn3)CC2)CC1 | -2.122
NC(=O)C1CCN(S(=O)(=O)c2cnn(-c3ccccc3)c2)C1 (centres undefined) | -1.203
CNC(=O)c1ncn2c1CN(CCC(C)C)S(=O)(=O)c1ccccc1-2 | 5.918
Cc1nc([C@H]2C[C@H]3CN(C(=O)c4cc(C)c(C)s4)CC[C@@H]3O2)no1 | 1.908
Cc1cc(C)nc(Nc2cc(C)nc(C3CCN(C(=O)CO)C3)n2)n1 (centres undefined) | 114
CSCC(=O)N1CCC(Oc2cccc(C)c2)CC1 | 1.414

SMILES | Percent Effect [%]
O=C(C(c1ccc(F)cc1)N1CCCCC1)N1CCn2cncc2C1 (centres undefined) | 7.503
Cn1c(=O)c2cc(C(=O)NCCOc3ccccc3)ccc2n(C)c1=O | 103.9
Cc1nnc(N2CCOC(C)(C(=O)N(C)C)C2)c2ccccc12 (centres undefined) | 78.63
O=C(CCCn1ccnc1)N[C@H]1CN(C2CCCC2)C[C@@H]1C1CC1 | -1.542
Cn1cc(CN2CCc3onc(C(=O)N4CCCC4)c3C2)cn1.O=C(O)C(F)(F)F | 123
COc1ccc(F)c(CN2CCC3(CCC(=O)N(CC(N)=O)C3)CC2)c1 | 10.55
CN(C)C(=O)N1CCOCC2(CCN(c3ccccn3)C2)C1.O=C(O)C(F)(F)F (centres undefined) | -12.67
Cc1cc(N2CCOC(c3ccncn3)C2)ncn1 (centres undefined) | 99.32
Cc1nn(-c2ccccc2)c(C)c1-c1ccnc(N2CCCOCC2)n1 | 7.099
COC(=O)c1cccc(-c2c[nH]c(C)n2)c1 | -9.245
CN1CCCC(CNS(=O)(=O)N2CCc3ccccc3C2)C1 (centres undefined) | 2.763
CC(=O)Nc1ccc([C@@H](O)[C@H]2COCC(=O)N2CC(C)C)cc1 | -7.535
CC(=O)N1CCC(Oc2ccc(Cl)cn2)CC1 | -4.055
CCc1nnc2n1CCN(Cc1csc(-c3ccccc3)n1)C2 | -8.809
O=C(c1ccccc1N1CCOCC1)N1CCCC1Cn1cccn1 (centres undefined) | -6.576
Cc1ccc(N2C[C@@H]3CN(C(=O)NC4CCCC4)C[C@]3(C(=O)O)C2)nn1 | -11.61
CCN1CCN(C(=O)CCC2CCN(C(C)CSC)CC2)CC1 (centres undefined) | 2.757
CC(C)(C)c1coc([C@@H]2COCCN2Cc2ncc[nH]2)n1 | -0.9304
CN(C)Cc1nnc(C2CCCN(c3ncccc3F)C2)n1C (centres undefined) | -23.88
COc1cc(CNCCn2cc(C)cn2)c2c(c1)CC(C)O2 (centres undefined) | -8.791
Cc1nn(C)c(C)c1CCC(=O)NCc1csc(N2CCCC2)n1 | -4.027
COCC[C@]1(O)CCN(c2ncc(Cl)cc2F)C[C@H]1C | -5.057
CCc1nc(C2CCCN2C(=O)c2ncoc2CC)no1 (centres undefined) | 6.406
